From PubChem BioAssay (Tox21)
“And” between values parts separate entries of the source, which are not always exact repeats. Equal entries are not always repeated. Inconclusive results are not listed. Entries that show only a call come without a potency. Where a structure was tested more than once in an assay, its records may differ in their call. The source made the active and inactive calls. The call rests on the fitted dose curve; in most records, active means well fitted curve in the direction sought with a large enough effect in the repeat runs; inconclusive means weak or mixed curves; inactive means no such curve, though single readings can be large; an effect the other way counts as inactive or inconclusive.

What was measured:
[1] = A CellTox Green Cytotoxicity Assay to monitor cytotoxicity in HEK293 cells - 32 hour (AID 1224881); further: nearly all actives have a fitted effect of over 40% in size
Outline: (§1)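 HEK293 cells, 600/well, were preincubated 5 hours and then exposed to compounds at 37 C for up to 40 hours. A cell-impermeant cyanine dye staining dead-cell DNA was read by fluorescence at 0, 8, 16, 24, 32 and 40 h time points.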

[2] = A CellTox Green Cytotoxicity Assay to monitor cytotoxicity in HepG2 cells - 0 hour (AID 1224882); further: nearly all actives have a fitted effect of over 35% in size
Outline: (§2)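 HepG2 cells, 600/well, preincubated 5 h with CellTox Green dye, then exposed to Tox21 compounds in DMSO at 37 C for up to 40 h. Dead-cell DNA fluorescence read at the indicated time point.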

[3] = A CellTox Green Cytotoxicity Assay to monitor cytotoxicity in HepG2 cells - 32 hour (AID 1224883); further: nearly all actives have a fitted effect of over 50% in size
Outline: as §2

[4] = A CellTox Green Cytotoxicity Assay to monitor cytotoxicity in HEK293 cells - 8 hour (AID 1224884); further: nearly all actives have a fitted effect of over 35% in size
Outline: as §1

[5] = qHTS RealTime-Glo MT Cell Viability Assay in HepG2 cells - 16 hour (AID 1224885); further: nearly all actives have a fitted effect of over 50% in size
Outline: (§3)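 HepG2 cells (600/well) were dispensed with RealTime-Glo reagents, incubated 5 h at 37 °C, then treated with compounds in DMSO for up to 40 h. Nonlytic NanoLuc luminescence reflecting viable cells was read at each stated time point.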

[6] = qHTS RealTime-Glo MT Cell Viability Assay in HEK293 cells - 24 hour (AID 1224886); further: nearly all actives have a fitted effect of over 50% in size
Outline: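 HEK293 cells seeded with NanoLuc/prosubstrate reagent, rested 5 h at 37 C, then dosed and kept at 37 C up to 40 h. Nonlytic real-time luminescence from viable cells read at 0, 8, 16, 24, 32 and 40 h.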

[7] = qHTS RealTime-Glo MT Cell Viability Assay in HEK293 cells - 8 hour (AID 1224887); further: nearly all actives have a fitted effect of over 50% in size
Outline: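 600 cells/well were plated with the nonlytic NanoLuc/prosubstrate reagent, pre-incubated 5 h, then given 23 nL of compound in DMSO. Incubation at 37 C for 40 h, with luminescence from viable-cell-reduced substrate read repeatedly from 0 h.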

[8] = A CellTox Green Cytotoxicity Assay to monitor cytotoxicity in HEK293 cells - 16 hour (AID 1224888); further: nearly all actives have a fitted effect of over 35% in size
Outline: as §1

[9] = qHTS RealTime-Glo MT Cell Viability Assay in HepG2 cells - 0 hour (AID 1224889); further: nearly all actives have a fitted effect of over 50% in size
Outline: as §3

[10] = A CellTox Green Cytotoxicity Assay to monitor cytotoxicity in HepG2 cells - 8 hour (AID 1224890); further: nearly all actives have a fitted effect of over 45% in size
Outline: as §2
Potency means the concentration at half of the fitted maximal effect.

Row | SMILES | Potency [1] | Potency [2] | Potency [3] | Potency [4] | Potency [5] | Potency [6] | Potency [7] | Potency [8] | Potency [9] | Potency [10]
1 | NNC(=O)c1cccc(C(=O)NN)c1 | inactive | inactive | inactive | inactive | inactive | inactive | inactive | inactive | inactive | inactive
2 | c1ccc(CSCc2ccccc2)cc1 | inactive | inactive | inactive | inactive | inactive | inactive | inactive | inactive | inactive | inactive
3 | CC(C)(C)c1ccc(C(=O)O)cc1 | inactive | inactive | inactive | inactive | inactive | inactive | inactive | inactive | inactive | inactive
4 | CNc1ccc(O)cc1 | 12.3 µM (active) | inactive | 54.8 µM (active) | inactive | 48.9 µM (active) | 12.3 µM (active) | 15.5 µM (active) | inactive |  | 
5 | CCC(N)(CO)CO | inactive | inactive | inactive | inactive | inactive | inactive | inactive | inactive | inactive | inactive
6 | O=C1C=CC(=O)N1c1ccc(Cc2ccc(N3C(=O)C=CC3=O)cc2)cc1 | 19.5 µM (active) | inactive | 9.77 µM (active) | 54.9 µM (active) | 12.3 µM (active) | 13.8 µM (active) | 21.9 µM (active) | 49 µM (active) | inactive | 17.4 µM (active)
7 | CCC(C)(C)C1CCCCC1OC(C)=O (stereo not given) | inactive | inactive | inactive | inactive | inactive | inactive | inactive | inactive | inactive | inactive
8 | CSc1ccc(C(=O)c2[nH]c(=O)[nH]c2C)cc1 | inactive | inactive | inactive | inactive | inactive | inactive | inactive | inactive | inactive | inactive
9 | CCCCCCCCCCn1cc[n+](CCCCCCCCCC)c1C | 19.5 µM (active) | inactive | 17.4 µM (active) | 19.5 µM (active) | 21.9 µM (active) | 2.19 µM (active) | 21.9 µM (active) | 19.5 µM (active) | inactive | 39 µM (active)
10 | CCCCN1C(=O)[C@@H]([C@H](O)C2CCCCC2)NC(=O)C12CCN(Cc1ccc(Oc3ccc(C(=O)O)cc3)cc1)CC2 | inactive | inactive | inactive | inactive | inactive | inactive | inactive | inactive | inactive | inactive
11 | COc1cc(-c2ccc(N=C=O)c(OC)c2)ccc1N=C=O | inactive | inactive | inactive | inactive | inactive | inactive | inactive | inactive | inactive | inactive
12 | Clc1ccc(C(Cn2ccnc2)OCc2ccc(Sc3ccccc3)cc2)c(Cl)c1 (stereo not given) | inactive | inactive | inactive | inactive | inactive | inactive | inactive | inactive | inactive | inactive
13 | CC(C)(C)C(=O)OCOC(=O)C1N2C(=O)CC2S(=O)(=O)C1(C)C (stereo not given) | inactive | inactive | inactive | inactive | inactive | inactive | inactive | inactive | inactive | 
14 | CC[C@@]1(O)C(=O)OCc2c1cc1n(c2=O)Cc2cc3c(CN(C)C)c(O)ccc3nc2-1 | 23.9 µM (active) | 23.9 µM (active) | 8.49 µM (active) | 26.8 µM (active) | inactive | 0.0849 µM (active) | inactive | 26.8 µM (active) | inactive | 23.9 µM (active)
15 | C[C@]12CCC(=O)C=C1CC[C@@H]1[C@@H]2[C@@H](O)C[C@@]2(C)[C@H]1CC[C@]2(O)C(=O)COC(=O)CCC(=O)O | inactive | inactive | inactive | inactive | inactive | inactive | inactive | inactive | 3.38 µM (active) | 
16 | CCCCCOC(=O)CCCC | inactive | inactive | inactive | inactive | inactive | inactive | inactive | inactive | inactive | inactive
17 | Oc1cc2ccccc2c2ccccc12 | 17.4 µM (active) | inactive | 11 µM (active) | inactive | 11 µM (active) | 9.77 µM (active) | 3.47 µM (active) | inactive | inactive | inactive
18 | C=CC(=O)OCC(CO)(COC(=O)C=C)COC(=O)C=C | 15.5 µM (active) | inactive | 9.81 µM (active) | inactive | 13.9 µM (active) and 11 µM (active) | 4.91 µM (active) | 6.19 µM (active) and inactive | inactive | inactive | inactive
19 | Cc1cccc(N(C)C(=S)Oc2ccc3c(c2)C2CCC3C2)c1 (stereo not given) | inactive | inactive | inactive | inactive | inactive | inactive | inactive | inactive | inactive | inactive

Row | SMILES | Potency [1] | Potency [2] | Potency [3] | Potency [4] | Potency [5] | Potency [6] | Potency [7] | Potency [8] | Potency [9] | Potency [10]
20 | Nc1cc(C(F)(F)F)ccc1S | inactive | inactive | inactive | inactive | inactive | inactive | inactive | inactive | inactive | inactive
21 | CN(C)CCCOC1(Cc2ccccc2)CCCCCC1 | inactive | inactive | inactive | inactive | inactive | inactive | inactive | inactive | inactive | inactive
22 | CC(C)=CCOc1ccc(/C=C/C(=O)c2ccc(OCC=C(C)C)cc2OCC(=O)O)cc1 | inactive | inactive | inactive | inactive | inactive | inactive | inactive | inactive | inactive | inactive
23 | O=C(O)c1cc(O)c2c(c1)C(=O)c1cccc(O)c1C2=O | inactive | inactive | inactive | inactive | inactive | inactive | inactive | inactive | inactive | inactive
24 | Cc1ccc(O)c(C(C)(C)C)c1 | 43.6 µM (active) | inactive | 43.6 µM (active) and 34.7 µM (active) | inactive | inactive | inactive | inactive | inactive | inactive | 48.9 µM (active) and 38.9 µM (active)
25 | CN(C)[C@@H]1C(=O)C(C(N)=O)=C(O)[C@@]2(O)C(=O)C3=C(O)c4c(O)cccc4C[C@H]3C[C@@H]12 | inactive | inactive | inactive | inactive | inactive | inactive | inactive | inactive | inactive | inactive
26 | N=C1N=C(N)c2cc3ccccc3cc21 | 54.9 µM (active) | inactive | 33.4 µM (active) | 54.9 µM (active) | 38.9 µM (active) | 24.5 µM (active) | 43.6 µM (active) | 54.9 µM (active) | inactive | 
27 | O=C(O)c1c(Cl)cccc1Cl | inactive | inactive | inactive | inactive | inactive | inactive | inactive | inactive | inactive | inactive
28 | CN(C)c1ccc(SC#N)cc1 | inactive | inactive | inactive | inactive | inactive | inactive | inactive | inactive | inactive | inactive
29 | Nc1ccc2c3c(cccc13)-c1ccccc1-2 | 44.1 µM (active) | 24.8 µM (active) | 44.1 µM (active) | 44.1 µM (active) | inactive | 24.8 µM (active) | 19.7 µM (active) | 44.1 µM (active) | inactive | 39.3 µM (active)
30 | N#CC1(c2ccc(F)cc2)CCC(=O)CC1 | inactive | inactive | inactive | inactive | inactive | inactive | inactive | inactive | inactive | inactive
31 | O=C(NO)C1(NS(=O)(=O)c2ccc(Oc3ccc(F)cc3)cc2)CCOCC1 | inactive | inactive | inactive | inactive | inactive | inactive | inactive | inactive | inactive | inactive
32 | CSc1ccc(/C=C2/C(C)=C(CC(=O)O)c3cc(F)ccc32)cc1 | inactive | inactive | inactive | inactive | inactive | inactive | inactive | inactive | inactive | inactive
33 | CCN(CC)CCNC(=O)c1c(C)[nH]c(/C=C2\C(=O)Nc3ccc(F)cc32)c1C | 23.9 µM (active) | 21.3 µM (active) | 10.7 µM (active) | 23.9 µM (active) | 21.3 µM (active) | 9.52 µM (active) | 21.3 µM (active) | 23.9 µM (active) | inactive | 19 µM (active)
34 | Cc1oc(-c2ccccc2)nc1CCC(=O)c1ccc(CC2SC(=O)NC2=O)cc1 (stereo not given) | inactive | inactive | inactive | inactive | inactive | inactive | inactive | inactive | inactive | inactive
35 | CCN(C(=O)c1cc(C)cc(OC[C@H](C)Nc2ccncc2)c1)C(C)C | inactive | inactive | inactive | inactive | inactive | inactive | inactive | inactive | inactive | inactive
36 | CN(C)[C@@H]1C(=O)C(C(N)=O)=C(O)[C@@]2(O)C(=O)C3=C(O)c4c(O)ccc(Cl)c4[C@@H](O)[C@H]3C[C@@H]12 | inactive | inactive | inactive | inactive | inactive | inactive | inactive | inactive | inactive | inactive
37 | O=c1[nH]cnc2nc[nH]c12 | inactive | inactive | inactive | inactive | inactive | inactive | inactive | inactive | inactive | inactive
38 | CCCCCCCCCCCCCC[P+](CCCC)(CCCC)CCCC (tested in a mixture with another compound) | 15.6 µM (active) | inactive | 15.6 µM (active) | 19.6 µM (active) | 19.6 µM (active) | 1.96 µM (active) | 15.6 µM (active) | 17.5 µM (active) | inactive | 22 µM (active)
